Rows were chosen to be rich in hits. Some 3.8% of all compounds tested hit in one or more screens of this group.
TGFb inhibitor – inhibitors of TGF-b signaling; Potency, µM (series often up to 46.1 µM), inactives show at the highest dose activity, negative = inhibition, actives largely listed as inhibitors; actives 1.2% (n = 410,000); HepG2 CAGA-GFP TGF-b/SMAD3 reporter, GFP fluorescence, 18 h; TGF-beta stimulated, 500 pg/mL final; also: % is scaled to controls: 0 for no effect and ±100 for the full control effect; nearly all actives have a fitted effect of over 65% in size
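TGF-beta reporter screen: HEPG2 CAGA-GFP, 1% FBS, 500 pg/mL TGF-beta final, 18 h; per-cell GFP summed per well; curves fitted and categorized by class.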
ATXN viability – viability counter-screen for ATXN expression inhibitors; S2 cells (HEK-293 line with an ATXN2-luciferase reporter) viability, CellTiter-Fluor protease fluorescence, 24 h; actives 0.49% (n = 400,000); Potency, µM (doses to about 56.7 µM), hits mostly cytotoxic; also: nearly all actives have a fitted effect of over 40% in size
HT1080NT lethal – kills 2HG-producing HT-1080-NT fibrosarcoma cells; HT-1080-NT fibrosarcoma viability, CellTiter-Glo ATP luminescence, 48 h; Potency, µM (series often up to 46.1 µM), for inactives: at the top dose activity, negative = less viability, hits mostly cytotoxic; actives 1.6% (n = 360,000); AID 686970;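 also: NT is the 2HG producing partner of a matched IDH1 knockdown line; 0% = DMSO-treated cells and -100% = media-only wells without cells; nearly all actives have a fitted effect of over 55% in size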
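Toxicity toward the 2HG-producing NT line was scored as %Activity, normalised to DMSO and no-cell wells, from CellTiter-Glo luminescence after 48 hours' treatment.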
HepG2 viability – counter-screen for TGF-b inhibitors: cytotoxicity in HepG2 cells. HepG2 CAGA-GFP viability, ATP luminescence, 18 h. Potency, µM (titrated, usually from 46.1 µM), inactives show at the highest dose activity change, negative = cytotoxicity, most hits filed as cytotoxic. actives 0.76% (n = 410,000). AID 588856
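CellTiter-Glo luminescence gave cytotoxicity after 18 hours at 37 degrees C. The cells were HepG2 CAGA-GFP in 1% FBS DMEM, stimulated with 500 pg/mL TGF-beta after compound addition. %Activity was normalised to no-cell wells (complete cell-killing) and DMSO (no toxicity), and curves were fitted and classified.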
ATXN2 expr inh – ATXN2 expression inhibition. HEK-293 ATXN2-luciferase reporter, luminescence, 24 h. Potency, µM (highest dose often 57 µM), inactives show at the top dose activity change, negative = inhibition, actives largely listed as inhibitors. actives 0.72% (n = 360,000). AID 1745845; also: % is scaled to controls: 0 for no effect and ±100 for the full control effect; nearly all actives have a fitted effect of over 55% in size
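ATXN2-luciferase reporter cells (luciferase flanked by upstream and downstream ATXN2 gene portions) were treated 24 h at 37 °C with compounds at up to 57 uM. SteadyGlo luminescence gave expression; GF-AFC fluorescence gave viability.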
HT1080 IDH1KD tx – toxicity to HT-1080 IDH1 knockdown cells (counter line); HT-1080 IDH1 knockdown viability, ATP luminescence, 48 h; Potency, µM (doses to about 46.1 µM), without a hit: top-dose activity, negative = toxicity, actives largely listed as cytotoxic; actives 2% (n = 360,000); AID 686971;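 also: 0% = DMSO wells and -100% = cell-free medium wells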
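Cytotoxicity counter-line: IDH1KD HT-1080, 48 h, CellTiter-Glo. Curves classed by r2, magnitude and activity.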
An asterisk follows results filed as active; i = inactive; ? = inconclusive; / = no result given; ! = not confirmed by another sample; [ ] = dose if it differs, or a comment. Calls follow the shape of the dose curve; as a rule, active = well fitted curve in the direction sought with a large enough effect; inconclusive = small, poorly fitted or top-dose-only effect, or another doubt; inactive = no such curve, though single readings can be large; an effect the other way counts as inactive or inconclusive. Potency is read from the fitted curve at half-maximal effect.

SMILES | TGFb inhibitor | ATXN viability | HT1080NT lethal | HepG2 viability | ATXN2 expr inh | HT1080 IDH1KD tx
CC1(C)C[C@H]2C=C(C=O)[C@]3(C=O)C[C@]3(C)[C@H]2C1 | ? | 7.1µM* | 16µM* | 10µM* | 3.5µM* | 12µM*
Cc1ccc2c(Cl)cc(Cl)c(O)c2n1 | 13µM* | ? | -24% | -30% | 7.1µM*! | 8.2µM*
C/C(=N\Nc1ccccc1)c1c(O)n(Cc2ccccc2)c(=O)[nH]c1=O | -2% | i | ? | 17% | -20% | ?
CN1C(=O)/C(=C/c2ccc(Cl)s2)C(=O)NC1=S | -14% | 16µM* | ? | -20% | ? | ?
Oc1ccc(Cl)cc1 | 0% | i | -1% | -4% | -12% | 1%
CC(C)c1oc(=O)cc2c1[C@@H](O)[C@H]1OC(=O)[C@@]3(C)CC[C@@H](O)[C@@]2(C)C13 (stereo not given in full) | 2µM* | ? | ? | -25% | 13µM* | ?
Cc1cc(C)c(C(=O)CSc2n[nH]c(=O)n2C2CC2)cc1C | -17% | i | -16% | -26% | -11% | 32µM*
Cc1nnc2n1-c1sc(CCc3ccc(CC(C)C)cc3)cc1C(c1ccccc1Cl)=NC2C (stereo not given) | / | 32µM* | / | / | 35µM* | /
NC(Cc1ccc(N(CCCl)CCCl)cc1)C(=O)O (stereo not given) | / | / | ? | / | / | -22%
C[C@H]1CCC/C=C/C2C[C@H](O)CC2[C@H](O)/C=C/C(=O)O1 (stereo not given in full) | 0.1µM* | ? | 0.037µM* | -27% | ? | 0.029µM*
COc1cccc2c1[C@]13CCN(CC4CC4)[C@H](C2)[C@]1(OC)CCC(=O)C3 | / | / | / | / | -10% | /
COc1ccc(N/N=C/c2c(O)n(-c3cccc(C)c3)c(=O)[nH]c2=O)cc1 | -20% | i | 12µM* | -26% | -29% | 12µM*
CCN(C(=O)Cn1c(=O)oc2cc(Cl)ccc21)c1cccc(C(F)(F)F)c1 | ? | i | / | -92% | -14% | /
Cc1nc2cc(C(F)(F)F)ccc2n1C1CCN(Cc2nnnn2Cc2ccc3c(c2)OCO3)CC1 | ? | i | 23µM* | -37% | -26% | 29µM*
ClCCCN1CCN(c2cccc(Cl)c2)CC1 | / | i | / | / | 0% | /
C=CCC1([C@H](C)CCC)C(=O)NC(=O)NC1=O | / | i | / | / | 9%[116 µM] | /
O=C(O)[C@H](O)[C@@H](O)C(=O)O | -4% | i | 9% | -9% | -4% | 6%
Cc1nn(C(C)(C)C)c(C)c1/C=N/OC(=O)Nc1ccc(Cl)c(Cl)c1 | 18µM* | i | -4% | -78% | / | -4%
C=C1CCN(C(CC(C)C)C(=O)Nc2ccc(OC)cc2)S(=O)(=O)c2ccccc21 (stereo not given) | ? | / | / | -17% | / | /
C#CCOC(C(=O)OCCN(C)C)(c1ccccc1)c1ccccc1 | / | i | / | / | 19% | /
O=C(COc1ccc(Cl)cc1)N(c1ccc(Cl)cc1)C1CN2CCC1CC2 (stereo not given) | 14µM* | ? | 16µM* | -97% | -26% | 15µM*
O=C1NC(=O)N(Cc2ccccc2)C(=O)/C1=C\C=C\c1ccco1 | 10µM* | i | ? | -15% | / | 3.7µM*
C[C@H]1CN([C@@H](C)CO)C(=O)c2cc(-c3cccnc3)cnc2O[C@H]1CN(C)Cc1ccc(Oc2ccccc2)cc1 | -11% | ? | 0% | -20% | -26% | -15%
C/C(=N\Nc1ccccc1)c1c(O)[nH]c(=O)[nH]c1=O | -1% | i | ? | -34% | -15% | 4.1µM*
CCCCCCn1c(=O)c(C(=O)Nc2ncccc2C)c(O)c2ccccc21 | 9% | i | ? | -22% | / | ?
SMILES | TGFb inhibitor | ATXN viability | HT1080NT lethal | HepG2 viability | ATXN2 expr inh | HT1080 IDH1KD tx
O=C1CC(N2CCC(n3c(=O)[nH]c4ccccc43)CC2)C(=O)N1c1ccc(F)cc1 (stereo not given) | 11% | ? | 9% | -4% | -7% | 10%
C[n+]1c2ccccc2nc2ccc(NCCO)cc21 | -8% | 13µM* | -12% | -36% | -34% | -20%
Cc1cc2ccccc2n1-c1ccc(C(=O)N2CCC(C(=O)NCc3ccc(Cl)cc3)CC2)s1 | ? | / | / | -27% | / | /
Cc1ccccc1-[n+]1c(-c2ccccc2)cc(-c2ccccc2)cc1-c1ccccc1 | ? | 13µM* | 7.3µM* | -32% | ? | 7.3µM*
COc1ccc(C)cc1NC(=O)C1CCN(S(=O)(=O)c2ccc3[nH]c(=O)oc3c2)CC1 | -8% | i | / | -34% | -3% | /
ClCCN(CCCl)/C(=C\c1ccccc1)c1ccnc2ccccc12 | ? | / | / | -42% | / | /
O=c1[nH]c(O)c(C=NC2CCCCC2)c(=O)[nH]1 | 5% | ? | 5% | 0.63µM* | 0% | -1%

Source: PubChem BioAssay
